According to PubChem BioAssay AID463173 (ICCB-Longwood Screening Facility, Harvard Medical School, 2010):
The whole screen tested about 52,000 compounds, of which about 4,300 (8.3%) were called active. This excerpt belongs to a sample that is enriched for actives. Unmarked numbers belong to inactive results. Rule as the data show it: active = survival mostly below about 52% (no sharp cut-off); inactive = mostly above about 56%.

What follows are compounds tested on DeltatarO mutant (assay: S. aureus survival, RN4220 and DeltatarO strains – OD600, teichoic acid synthesis inhibitors, primary screen (AID 463173)). Conditions: S. aureus RN4220 wild type/DeltatarO growth, OD600, 18 h, stronger effect = lower value, screened at 18.75 µg/mL (by protocol).

Structure (SMILES) | survival
Cc1ccc(-c2nc3sccn3c2Nc2ccc(C)c(C)c2)cc1 | 36% (active)
Cc1ccc(-c2nnc(Nc3ccccc3O)c3ccccc23)cc1 | 49% (active)
COc1ccc(OC)c(NC(=O)c2cnc(Nc3ccc(C)c(Cl)c3)c3ccccc23)c1 | 44% (active)
COc1ccc(-c2ccnc3c(-c4ccc(F)cc4)c(C)nn23)cc1OC | 88%
CCOc1ccccc1C(=O)Nc1ccccc1 | 65%
N#CC(C#N)=C(N)/C(C#N)=C/c1cccs1 | 81%
COC(=O)c1ccc(NC(=O)CSc2n[nH]c(CC(C)C)n2)cc1 | 36% (active)
CC1CCN(S(=O)(=O)c2ccc3c(c2)CCN3C(=O)Nc2ccccc2Br)CC1 | 76%
CCOC(=O)c1sc(N2C(=O)c3oc4ccccc4c(=O)c3C2c2ccc(C(C)(C)C)cc2)nc1C (stereo not given) | 51% (active)
CCOc1ccc(N2CC(NC(=O)c3ccc(Cl)cc3)CC2=O)cc1 (stereo not given) | 73%
Cc1ccc(CNC(=O)c2c(C)oc3ncnc(N4CCOCC4)c23)cc1 | 17% (active)
CCCCCn1c(=O)[nH]c2cc(C(=O)N3CCN(c4ccc(OC)cc4)CC3)ccc2c1=O | 135%
Cc1ccc(OCCCCn2c(CCNC(=O)C(C)(C)C)nc3ccccc32)cc1 | 42% (active)
O=C(CCC1N=C2c3ccccc3N=C(SCc3ccc(F)cc3)N2C1=O)NCc1cccs1 (stereo not given) | 135%
CCOc1ccc(-n2c(=O)c3c(C)c(C(=O)N(C)C)sc3n(Cc3cc(C)ccc3C)c2=O)cc1 | 0% (active)
O=C(CSc1n[nH]c(-c2ccccc2Cl)n1)NCCc1ccccc1 | 87%
COc1ccc(OC)c(CNC(=O)NCc2noc3ccc(C)cc23)c1 | 104%
CCOC(=O)C1CCC(CN(Cc2c(Cl)cccc2Cl)S(=O)(=O)c2ccc(Cl)cc2)CC1 (stereo not given) | 81%
Cc1ccc(CNC(=O)C2COc3ccccc3C2)cc1 (stereo not given) | 117%
CCOc1cccc(C2c3c(oc4ccccc4c3=O)C(=O)N2c2nc(C)c(C(=O)OC)s2)c1 (stereo not given) | 51%
Cc1ccc(NC(=O)c2cc(-c3ccc4c(c3)OCO4)on2)cc1 | 75%
COc1cccc(C2C=C(c3ccccc3)Nc3c(C(=O)Nc4ccccc4)cnn32)c1OC (stereo not given) | 13% (active)
COc1ccc(Cn2c(CCC(=O)NCc3ccc(Cl)cc3)nc3cccnc32)cc1 | 112%

Structure (SMILES) | survival
CCN(Cc1ccccc1)C(=O)Cn1c(=O)cc(C)c2c(C)nn(-c3cccc(F)c3)c21 | 72%
COc1cc(OC)c(Nc2c3c(nc4nc(-c5cccs5)nn24)CCCC3)cc1Cl | 89%
CCOC(=O)c1c(-c2ccccc2)oc2ccc(NS(=O)(=O)c3ccc(C)cc3C)cc12 | 47%
COc1ccc(NC2=C(c3ccccc3)C(=O)c3ccccc32)cc1Cl | 116%
Cc1nonc1OCCn1nnc(N)n1 | 95%
CCOc1ccc(S(=O)(=O)N(CC(=O)Nc2ccc3c(c2)OCO3)c2ccc(C)cc2)cc1 | 50%
COc1ccc(OC)c(CNC(=O)c2c(C)oc3ncn(CC(C)C)c(=O)c23)c1 | 89%
COc1cc(C(=O)N2CCN(c3ccc(Nc4ccccc4)nn3)CC2)cc(OC)c1OC | 80%
O=C(Nc1nc2ccc(F)cc2s1)c1nc(S(=O)(=O)Cc2ccccc2)ncc1Cl | 17% (active)
CCc1ccccc1NC(=O)C1CCC(CNS(=O)(=O)c2ccc3c(c2)CC(C)N3C(C)=O)CC1 (stereo not given) | 91%
Cc1ccc(-n2nc(CO)c(C(=O)NCc3cccs3)n2)cc1 | 92%
O=C(NCCc1csc(-c2ccc(F)cc2)n1)c1cccs1 | 72%
COc1ccc(NC(=O)Cn2nc(-c3ccccc3)c3cnc4ccc(C)cc4c32)cc1 | 63%
CN(Cc1ccccc1)S(=O)(=O)c1ccc(F)c(C(=O)Nc2ccccc2C(F)(F)F)c1 | -5% (active)
CCOC(=O)COc1ccc(C2C(C(=O)OC)=C(C)NC3=C2C(=O)c2ccccc23)cc1Cl (stereo not given) | 119%
COc1ccccc1NC(=O)CSc1oc(-c2cccs2)nc1S(=O)(=O)c1ccc(Br)cc1 | 68%
CCN(Cc1ccccc1)C(=O)CCc1c(C)nc2c(c(C)nn2-c2ccc(C)c(C)c2)c1C | 95%
N#CCC(c1ccccc1)c1ccc2c(c1)OCO2 (stereo not given) | 92%
Cc1ccc(-n2c(=O)[nH]c3cc(C(=O)NCc4ccccc4)ccc3c2=O)cc1 | 102%
Cc1oc(-c2cccc(Cl)c2)nc1CN1CCC(C(=O)NC(C)c2ccccc2)CC1 (stereo not given) | 85%
Cc1cccc(-n2ncc3c(N4CCCC(C)C4)ncnc32)c1 (stereo not given) | 84%
Cc1ccc(CN2C(=O)c3ccccc3Sc3ccc(C(=O)NCc4ccco4)cc32)cc1 | 81%
CC(=O)Nc1ccccc1-c1nc2ccccc2n(CC(=O)c2ccc(Br)cc2)c1=O | 76%

Structure (SMILES) | survival
Cc1cccc(-n2ncc3c(N4CCCCCC4)ncnc32)c1 | 92%
COc1ccc(-c2cc(-c3ccccc3)nc(SCC(=O)Nc3ccccc3F)c2C#N)cc1 | 140%
O=C(CSc1nnc(-c2cccc(F)c2)c(-c2cccc(F)c2)n1)NC1CCCCC1 | 73%
CCOC(=O)CC1c2cc(OCC)c(OCC)cc2CCN1C(=O)Nc1cccc(Cl)c1 (stereo not given) | 41% (active)
CCOC(=O)c1ccc2c(c1)N(CC(=O)Nc1ccc(C)cc1C)C(=O)c1ccccc1S2 | 112%
CCOC(=O)N1CCc2c(sc3c2c(=O)n(Cc2ccccc2)c(=O)n3Cc2cccc(C)c2)C1 | 83%
Cc1nn(C(=O)c2ccc(Br)cc2)c(C)c1S(=O)(=O)N1CCOCC1 | 79%
CCOC(=O)c1ccc(NC(=O)c2c(NCc3cccs3)sc3c2CCCC3)cc1 | 78%
Cc1ccc(CNC(=O)CSc2nc(=O)[nH]c3c2CCCC3)cc1 | 76%
Cc1cccc2cc(CN(Cc3ccco3)C(=O)c3ccccc3)c(=O)[nH]c12 | 95%
Cc1cc(Nc2cccc(Cl)c2)nc2ccc(NC(=O)c3cccc(N(C)C)c3)cc12 | 106%
O=C(CN1C(=O)COc2ccc(S(=O)(=O)N3CCCCCC3)cc21)NCc1ccc(Cl)cc1 | 113%
O=C(CSc1nnc(COc2ccc(Cl)cc2)o1)Nc1ccccc1 | 51%
COc1ccc(NC(=O)NC2COc3ccccc3C2)c(OC)c1 (stereo not given) | 98%
CC(C)NC(=O)C1CCN(C(=O)N2CC(C)Oc3ccccc32)CC1 (stereo not given) | 72%
Cc1ccc(-c2cc3ncc(C(=O)c4cc([N+](=O)[O-])ccc4O)cn3n2)cc1 | 8% (active)
CCOc1ccccc1NC(=O)c1cc2ccc3cccnc3c2[nH]1 | 37% (active)
COc1ccc(C(=O)NCc2ccc3c(c2)CCN3C(=O)c2ccc(C)cc2)cc1 | 82%
c1ccc(-c2nc(-c3cccnc3)no2)cc1 | 98%
CCN(Cc1ccc(OC)cc1)c1ccc(-c2nc(-c3ccncc3)no2)cc1[N+](=O)[O-] | 41% (active)
CN(C(=O)c1c2c(nc3ccccc13)C(=O)N(C1CCCCC1)C2)c1ccc(F)cc1 | 0% (active)
O=C(CCS(=O)(=O)c1nc(-c2cccs2)cc(C(F)(F)F)n1)Nc1ccc(Br)cc1 | 61%
O=C(Cn1cc(SCc2ccccc2F)c2ccccc21)N1CCCCC1 | 82%

Structure (SMILES) | survival
COC(=O)c1ccc(NC(=O)CCS(=O)(=O)c2ccc(Br)s2)cc1 | 60%
COc1ccc(CCNC(=O)Cn2c(=O)n(-c3cc(OC)c(OC)c(OC)c3)c(=O)c3ccccc32)cc1OC | 81%
COc1ccccc1-c1c(C)nn2c(C(F)(F)F)cc(-c3ccccc3)nc12 | 41%
CNC(=O)Cc1nc2ccccc2[nH]1 | 87%
COc1ccc(-n2c(SCC(=O)c3ccccc3)nc3c([nH]c4ccccc43)c2=O)cc1 | 98%
CCc1nnc(NC(=O)c2ccc(S(=O)(=O)N3CCc4ccccc4C3)cc2)s1 | 83%
CCOC(=O)c1c(NC(=O)c2noc3c2CC(C(C)(C)C)CC3)sc2c1CCCC2 (stereo not given) | 66%
Cc1ccc(NC(=O)Cc2ccc(NC(=O)N3CCCCc4ccccc43)cc2)cc1Cl | 93%
Cc1[nH]c2ccccc2c1SCCNC(=O)c1ccc(F)cc1 | 59%
COc1ccc(NC(=O)c2c(C)oc3ccc(O)c(CN4CCN(Cc5ccccc5)CC4)c23)cc1 | 56%
O=C(Nc1cc(Cl)cc(Cl)c1)c1ccc(F)c(S(=O)(=O)N2CCCC2)c1 | 78%
CCOC(=O)N1CCc2c(sc(NCc3ccc(N(CC)CC)cc3)c2C(=O)Nc2cc(OC)ccc2OC)C1 | 71%
CCOC(=O)c1c(Nc2cccc(O)c2)nnc(-c2ccccc2)c1-c1ccccc1 | 31% (active)
Cc1ccc(C)c(N2CCN(C(c3ccc(F)cc3)c3nnc(-c4ccccc4)o3)CC2)c1 (stereo not given) | 16% (active)
Cc1ccccc1C(=O)Nc1ccc2nc(N3CCCCC3)cc(C)c2c1 | 32% (active)
CCCCOc1ccc(C(=O)Nc2ccc3oc(-c4cccnc4)nc3c2)cc1 | 69%
Cc1ccc(Cl)cc1N1CCN(C(=O)c2ccc3c(c2)N(Cc2ccccc2)CCS3)CC1 | 74%
CCOC(=O)c1ccc2c(c1)N(C(CC)C(=O)Nc1ccccc1OC)C(=O)c1ccccc1S2 (stereo not given) | 101%
CCOc1cc(C(=O)Nc2ccc3nc(N4CCN(C)CC4)cc(C)c3c2)cc(OCC)c1OCC | 137%
O=c1[nH]c2sc3c(c2c(=O)n1-c1ccccc1)CCCC3 | 70%
O=S(=O)(c1cccc(Cl)c1)c1nnn2c1nc(NC1CCCCCC1)c1sccc12 | 106%
